Compound activity deposited in PubChem BioAssay by National Center for Advancing Translational Sciences (NCATS).
In the library only some 12% were active in any assay of this set; here they are far more common.
Sfp PPTase inh: blocks B. subtilis Sfp PPTase activity; Q9F4F7; Biochemical Sfp PPTase activity, qHTS; Potency, µM, for the others: largest response in the series, negative = inhibition, actives largely listed as inhibitors; hit rate 3.5% among 310,000;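 note: the enzyme is Sfp with the accession as filed and its product quenches rhodamine fluorescence; 0% = enzyme reaction without inhibitor and -100% = no enzyme wells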
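Step 1, compound plus 15 nM Sfp-PPTase, 15 min, room temperature. Step 2, add rhodamine-CoA (5 uM) and BHQ-2-YbbR (12.5 uM). Step 3, read 525/598 nm fluorescence at 0 and 30 min.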
VP16 counter: Gal4-VP16 reporter inhibition counter-screen; Drosophila S2 Gal4-VP16 UAS-luciferase, luminescence, 20 h; Potency, µM (top dose mostly 53.6 µM), for inactives: at the highest dose activity, negative = inhibition, hits mostly inhibitors; hit rate 3.5% among 310,000; AID 2546;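 note: Gal4-VP16 expression switched on by copper sulfate through the metallothionein promoter; nearly all actives have a fitted effect of over 50% in size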
RORgamma inh: ROR gamma (mouse) transcription inhibition; hit rate 5.4% among 310,000; P51450; Potency, µM (series often up to 53.6 µM), without a hit: at the top dose activity change, negative = inhibition, most hits filed as inhibitors; Drosophila S2 Gal4-RORgamma UAS-luciferase reporter, 20 h; AID 2551; note: nearly all actives have a fitted effect of over 60% in size
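Drosophila S2 cells stably expressing Gal4-DBD/mouse RORγ fusion under metallothionein promoter plus UAS-luciferase; compound 1 h, then 700 uM CuSO4 induction for 20 h at ambient temperature; inhibition read as reduced luminescence.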
PLK1 PBD block: blocks phosphopeptide binding to human PLK1 polo-box domain. P53350. Plk1 PBD binding of FITC phosphopeptide, fluorescence polarization. Potency, µM, inactives show max response, negative = inhibition, usual class: inhibitors. hit rate 2.8% among 360,000; note: series mostly up to about 57 µM; nearly all actives have a fitted effect of over 65% in size
ALDH1A1 inh: inhibitors of human aldehyde dehydrogenase 1A1. Potency, µM (series often up to 75.3 µM), without a hit: top-dose activity, negative = inhibition, most hits filed as inhibitors. Purified ALDH1A1, NADH fluorescence, propionaldehyde substrate. hit rate 7.3% among 220,000. AID 1030; active = well fitted inhibition curve with a large enough effect, not every such curve was filed as active; inconclusive = small, poorly fitted or top-dose-only effect, or another doubt; inactive = no such curve, though single readings can be large or run the other way;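 note: plate controls were no enzyme wells and a reference inhibitor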
Target sequence (P00352 whole entry, looked up): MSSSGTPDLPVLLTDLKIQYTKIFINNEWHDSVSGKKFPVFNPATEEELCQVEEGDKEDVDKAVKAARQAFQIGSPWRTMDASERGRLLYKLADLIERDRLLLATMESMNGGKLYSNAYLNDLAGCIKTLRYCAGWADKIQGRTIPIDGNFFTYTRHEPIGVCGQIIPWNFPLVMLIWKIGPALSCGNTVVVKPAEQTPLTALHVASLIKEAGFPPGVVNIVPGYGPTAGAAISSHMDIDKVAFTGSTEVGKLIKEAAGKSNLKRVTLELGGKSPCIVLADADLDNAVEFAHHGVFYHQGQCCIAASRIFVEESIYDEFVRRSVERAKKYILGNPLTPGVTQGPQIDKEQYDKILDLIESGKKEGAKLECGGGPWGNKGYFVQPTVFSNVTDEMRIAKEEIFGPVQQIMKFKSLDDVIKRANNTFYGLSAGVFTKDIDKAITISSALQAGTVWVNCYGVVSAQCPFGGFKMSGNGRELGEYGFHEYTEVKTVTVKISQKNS
Numbers without * were called inactive; ? = inconclusive; . = no result shown; ! = not active in a repeat; [ ] = remark or other dose. Unless noted, calls come from the whole dose curve; as a rule, active = well fitted curve in the direction sought with a large enough effect; inconclusive = small, poorly fitted or top-dose-only effect, or another doubt; inactive = no such curve, though single readings can be large; an effect the other way counts as inactive or inconclusive. Unless noted, % is set by controls: 0 for no effect and ±100 for the full control effect; potency is the fitted concentration of half-maximal effect.

SMILES	Sfp PPTase inh	VP16 counter	RORgamma inh	PLK1 PBD block	ALDH1A1 inh
Cc1ccc(C2=CC(c3ccccc3)n3ncnc3N2)cc1 (stereo not given)	.	.	.	-7%	.
Cc1cc(C)c(S(=O)(=O)N(C)CC(=O)N2CCCC2)c(C)c1	.	.	.	8%	.
CCCC(=O)Nc1ccc(Cl)c(NC(=O)c2cccnc2)c1	-1%	-29%	-23%	-7%	7%
CS(=O)(=O)Nc1cccc(-c2cc(NC=O)c3ncc(-c4ccc(F)c(Cl)c4)n3c2)c1	.	.	.	-10%	.
COc1ccc(N2C(=O)CCC(C(=O)NCc3ccccn3)C2c2ccc(OC)c(OC)c2)cc1 (stereo not given)	4%	22%	-3%	-12%	8%
CC1CC2C3CCC4=CC(=O)C=C[C@]4(C)[C@@]3(Cl)C(O)C[C@]2(C)C1(OC(=O)c1ccco1)C(=O)CCl (stereo not given in full)	3%	2%	16µM*	.	-1%
CCNc1ncc2nc(-c3cn(C)c4ccccc34)c(=O)n(Cc3ccc(F)cc3)c2n1	7%	3%	-16%	.	-7%
CC(=O)Nc1sc2c(c1-c1nc3ccccc3s1)CCN(C(C)C)C2	-5%	11µM*	8.9µM*	6%	-13%
CCCCCCCCCCCCCCCCCCCCCCCCCCCCCC	-18%	7%	-9%	.	.
Cc1ccc(N(Cc2ccco2)C(=O)c2cccc(S(=O)(=O)N(C)C)c2)cc1	19%	0%	15%	-3%	25µM*
O=C(NCc1ccccc1)/C(=C\c1ccc(F)cc1)NC(=O)c1ccco1	.	.	.	11%	.
COc1ccc(CCNC(=O)c2csc3c2CCCC3)cc1	12%	-2%	38%	-2%	0.79µM*
COc1ccc(C2C(C#N)=C(N)Oc3c2c(C)nn3-c2ccccc2)cc1Cn1nc(C)c([N+](=O)[O-])c1C (stereo not given)	-16%	-29%	-41%	?	5µM*
CCOC(=O)C1=C(C)N=c2s/c(=C3\C(=O)Nc4ccccc43)c(=O)n2C1c1ccc2c(c1)OCO2 (stereo not given)	3%	-3%[0.365 µM]	28%	-1%	6%
CCC1=NN2C(=N)/C(=C\c3cccn3-c3ccc(Br)cc3)C(=O)N=C2S1	20%	-13%	0%	?	?
N#CCCn1c(=O)cnc2cnc(Nc3ccccc3)nc21	14%	-7%	?	.	-9%
CN(C(=O)c1ccc(-c2ccccc2)cc1)C1CCCCC1	.	.	.	1%	.
Cc1cccc(C)c1-n1nnnc1C1c2ccccc2C(=O)N1CCCN1CCOCC1 (stereo not given)	.	.	.	-5%	.
O=c1c2ccccc2cnn1Cc1n[nH]c(=S)n1-c1ccccc1Cl	-25%	5%	-9%	-9%	32µM*
CCN(C(=O)CN1C(=S)NC(C)(C)CC1C)c1ccc(C)c(C)c1 (stereo not given)	-2%	?	7.1µM*	?	28µM*
C=CCn1cc(C(=O)OC)c(=O)c2cc(S(=O)(=O)N3CCCCCC3)ccc21	-3%	-6%	2%	6%	14µM*
O=C1c2ccccc2-c2onc3ccc(NCCCn4ccnc4)c1c23	-1%	-23%	13µM*	1.5µM*	-8%
Cc1ccc(N2C(=S)N=C(Nc3ccccc3C)C23CCOC(C)(C)C3)cc1 (stereo not given)	13%	13µM*	4.5µM*	1%	-1%
CCn1nnnc1-c1ccc(OC)c(S(=O)(=O)NCc2ccccc2)c1	13%	-6%	38%	-3%	1.9µM*
CC(C)C[C@H]1COc2cc(N3CCC[C@H]3CO)ccc2S(=O)(=O)N1	.	.	.	-14%	.
SMILES	Sfp PPTase inh	VP16 counter	RORgamma inh	PLK1 PBD block	ALDH1A1 inh
COc1ccc(/C=C2\SC(=S)N(CCC(=O)Nc3ccc(O)cc3)C2=O)cc1	3%	21%	-30%	5%	.
O=C(OCc1ccccc1)c1cn(-c2ccccc2)nc1-c1ccncc1	89µM*	-5%	-33%	-4%	20µM*
Cc1cc(NC(=O)CN2CCN(C)CC2)no1	-23%	9%	-12%	12µM*	?
CC1CCN(S(=O)(=O)c2ccc3c(c2)CCN3C(=O)C2CCC2)CC1	10%	2%	0%	24µM*	.
C=CCn1c(SCC(=O)N2CCc3ccccc3C2)nc2ccccc2c1=O	-14%	-4%	45%	1%	13µM*
CNC[C@H]1OCCCC[C@H](C)Oc2ccc(NC(=O)CCCN(C)C)cc2C(=O)N([C@H](C)CO)C[C@@H]1C	.	.	.	9%	.
CC(C)n1ncc2c(C(=O)N3CCN(Cc4ccc(Br)s4)CC3)cc(C3CC3)nc21	.	.	.	-2%	.
COc1cccc(/C=C2\SC(=S)N(CCCC(=O)NC3=NCCS3)C2=O)c1	-8%	0.71µM*	0.56µM*	2%	.
Cc1ccc(-c2cnc3n2CCCCC3)cc1	30%	-15%	3.5µM*	2%	6%
C=CCOC(=O)C1=C[C@H](c2ccc(Br)cc2)C[C@H](OCc2ccc(CO)cc2)O1	.	.	.	-5%	.
COc1ccc(-c2cc(C(=O)N/N=C/c3ccc(O)cc3)[nH]n2)cc1	.	.	.	.	13µM*
Cc1cccc(CS(=O)(=O)c2nnc([C@H](Cc3ccccc3)NC(=O)OC(C)(C)C)o2)c1	18µM*	11µM*	11µM*	2.7µM*	22µM*
CCNc1ncc2nc(-c3cn(C)c4ccccc34)c(=O)n(-c3ccccc3)c2n1	15%	8%	-4%	.	12%
O=C(O)CNS(=O)(=O)c1ccc2c3c(cccc13)C(=O)N2	-1%	0%	-17%	-10%	.
CCC(=O)N(C)CCc1cc2c(c(OC)c1/C=N/NC(=O)c1ccc(Br)cc1)OCO2	2%	?	24%	24µM*	1%
COc1ccc(CC(=O)NNC2=Nc3cccc4cccc2c34)cc1	24%	-19%	8.9µM*	-16%	.
Cc1ccc(C(=O)OCC(=O)c2ccc(Br)cc2)cc1S(=O)(=O)N1CCOCC1	.	.	.	-4%	.
Cc1ccc(S(=O)(=O)N2[C@@H](c3ccc(Cl)cc3)C(C(=O)OC(C)(C)C)=CC[C@H]2c2ccc(Cl)c(Cl)c2)cc1	.	.	.	2%	.
CC1(C(=O)NS(=O)(=O)c2cccc(C#N)c2)CCN1C(=O)Cc1ccccc1 (stereo not given)	.	.	.	-9%	.
COc1ccc(S(=O)(=O)N2CCC(C(=O)N[C@H](C(=O)N3CCCC3)C(C)C)CC2)cc1	10%	-6%	1%	27µM*	.
CCN(/C(N)=N/c1nc(C)cc(C)n1)c1ccccc1	17%	3%	-34%	27µM*	.
O=C1NN=COc2ccccc21	?	-5%	13µM*	-1%	-2%
CCN1C(=O)[C@H]2[C@H]3[C@H](O)[C@H](O)C/C(=N/OC[C@@H](O)COCc4ccco4)[C@@H]3CC[C@@H]2C1=O	6%	-6%[10 µM]	8%[10 µM]	.	5%[13.5 µM]
CCc1ccccc1OCC(=O)Nc1cc(S(=O)(=O)N2CCOCC2)ccc1N1CCCCC1	.	.	.	10%	.
O=C(O)/C=C\C(=O)Nc1ccc(N2CCN(c3ccc(Cl)c(Cl)c3)CC2)cc1	-21%	5%	5%	?	6.3µM*
CCOC(=O)C1=C(O)C(=O)N(Cc2ccccc2)CC1	7%	2%	8%	-11%	-5%
COc1cc(/C=N/Nc2snc(SC)c2C#N)ccc1O	-22%	-16%	-32%	-3%	1%
